Results as given in PubChem BioAssay (NCATS).
Inconclusive results are not listed. Calls of active or inactive are those of the source. Calls follow the shape of the dose curve; as a rule, active = well fitted inhibition curve with a large enough effect; inconclusive = small, poorly fitted or top-dose-only effect; inactive = flat fitted curve, though single readings scatter.

Assays:
Test in all cases: qHTS profiling for inhibitors of Plasmodium falciparum proliferation (AID 504749); also: nearly all actives have a fitted effect of over 60% in size
Details in all cases: P. falciparum in erythrocytes, SYBR Green DNA, 72 h; series mostly up to 28.7 µM
CP269 = tested on: CP269
Procedure, shortened: (§1)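 Parasite proliferation within erythrocytes, 72 h exposure. Endpoint: SYBR Green I fluorescence after overnight lysis at room temperature. Controls: 0.29 uM artemisinin, DMSO.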

CP286 = tested on: CP286
Procedure, shortened: as §1

CP291 = tested on: CP291
Procedure, shortened: as §1

CP297 = tested on: CP297
Procedure, shortened: as §1

CP305 = tested on: CP305
Procedure, shortened: as §1

CP315 = tested on: CP315
Procedure, shortened: as §1

CP325 = tested on: CP325
Procedure, shortened: as §1

CP329 = tested on: CP329
Procedure, shortened: as §1

CP335 = tested on: CP335
Procedure, shortened: as §1

DFO2036 = tested on: DFO2036
Procedure, shortened: as §1

DIV14 = tested on: DIV14
Procedure, shortened: as §1

DIV17 = tested on: DIV17
Procedure, shortened: as §1

DIV30 = tested on: DIV30
Procedure, shortened: as §1

Dd2 = tested on: Dd2
Procedure, shortened: as §1

ECU = tested on: ECU
Procedure, shortened: as §1

FAB9 = tested on: FAB9
Procedure, shortened: as §1

GB4 = tested on: GB4
Procedure, shortened: as §1

HB3 = tested on: HB3
Procedure, shortened: as §1

ICS = tested on: ICS
Procedure, shortened: as §1

JCK = tested on: JCK
Procedure, shortened: as §1

Measured: Potency
Potency is read from the fitted curve at half-maximal effect.

Clc1cccc(Cl)c1NC1=NCCN1
inactive: CP269 | CP286 | CP291 | CP297 | CP305 | CP315 | CP325 | CP329 | CP335 | DFO2036 | DIV14 | DIV17 | DIV30 | Dd2 | ECU | FAB9 | GB4 | HB3 | ICS | JCK

Cc1[nH]c(=O)c(C#N)cc1-c1ccncc1
inactive: CP269 | CP286 | CP291 | CP297 | CP305 | CP315 | CP325 | CP329 | CP335 | DFO2036 | DIV14 | DIV17 | DIV30 | Dd2 | ECU | FAB9 | GB4 | HB3 | ICS | JCK

N=c1nc(N2CCCCC2)cc(N)n1O
inactive: CP269 | CP286 | CP291 | CP297 | CP305 | CP315 | CP325 | CP329 | CP335 | DFO2036 | DIV14 | DIV17 | DIV30 | Dd2 | ECU | FAB9 | GB4 | HB3 | ICS | JCK

Cc1[nH]c(=O)c(C#N)cc1-c1ccc2nccn2c1
inactive: CP269 | CP286 | CP291 | CP297 | CP305 | CP315 | CP325 | CP329 | CP335 | DFO2036 | DIV14 | DIV17 | DIV30 | Dd2 | ECU | FAB9 | GB4 | HB3 | ICS | JCK

Clc1ccc(Nc2nnc(Cc3ccncc3)c3ccccc23)cc1
inactive: CP269 | CP291 | CP297 | CP305 | CP315 | CP325 | CP329 | DFO2036 | FAB9 | GB4 | HB3 | JCK
active: ECU 14.1 µM

OC(CN1CCC(Cc2ccc(F)cc2)CC1)c1ccc(Cl)cc1 (centres undefined)
inactive: CP315 | CP325 | CP329
active: CP286 3.55 µM | CP335 3.79 µM | DIV14 1.07 µM | DIV17 0.953 µM | DIV30 1.9 µM | Dd2 2.51 µM | ECU 1.58 µM | GB4 1.2 µM | HB3 8.91 µM | ICS 0.355 µM | JCK 2 µM

Nc1nc2ccc(OC(F)(F)F)cc2s1
inactive: CP269 | CP286 | CP291 | CP297 | CP305 | CP315 | CP325 | CP329 | CP335 | DFO2036 | DIV17 | DIV30 | Dd2 | ECU | FAB9 | GB4 | HB3 | ICS | JCK

CCOC(=O)C1=C[C@]2(CC)CCCN3CCc4c(n1c1ccccc41)[C@@H]32
active: CP269 13.5 µM | CP297 13.5 µM | DIV14 12 µM | DIV17 15.1 µM | DIV30 13.5 µM | ICS 8.91 µM

C1COC(NC(C2CC2)C2CC2)=N1
inactive: CP269 | CP286 | CP297 | CP305 | CP315 | CP335 | DIV30 | Dd2 | FAB9 | HB3 | JCK

Cc1c(C)c2c(c(C)c1O)CCC(C)(COc1ccc(CC3SC(=O)NC3=O)cc1)O2 (centres undefined)
inactive: CP286 | CP291 | CP305 | CP315 | CP325 | CP329 | CP335 | DFO2036 | FAB9 | HB3 | JCK
active: DIV14 15.1 µM | GB4 12 µM

COc1ccc2nc(S(=O)Cc3ncc(C)c(OC)c3C)[nH]c2c1 (centres undefined)
active: ICS 14.1 µM
inactive: CP269 | CP286 | CP291 | CP297 | CP305 | CP315 | CP325 | CP329 | CP335 | DFO2036 | DIV30 | Dd2 | ECU | FAB9 | HB3 | JCK

CCCc1nn(C)c2c(=O)[nH]c(-c3cc(S(=O)(=O)N4CCN(C)CC4)ccc3OCC)nc12
inactive: CP269 | CP286 | CP297 | CP305 | CP315 | CP325 | CP329 | CP335 | DFO2036 | DIV14 | DIV17 | Dd2 | ECU | FAB9 | GB4 | HB3 | JCK
active: ICS 11.2 µM

CN1CCN(CCCN2c3ccccc3Sc3ccc(C(F)(F)F)cc32)CC1
inactive: FAB9
active: CP269 15.1 µM | CP286 12.6 µM | CP335 5.36 µM | DFO2036 8.91 µM | DIV14 8.49 µM | DIV17 7.57 µM | DIV30 16.9 µM | Dd2 12.6 µM | GB4 7.57 µM | ICS 8.91 µM

CCOC(=O)N1CCC(=C2c3ccc(Cl)cc3CCc3cccnc32)CC1
inactive: DFO2036 | FAB9
active: CP297 13.5 µM | DIV14 7.57 µM | DIV17 9.53 µM | DIV30 13.5 µM | ECU 12.6 µM | GB4 12 µM | ICS 2.24 µM

C#Cc1cccc(Nc2ncnc3cc(OCCOC)c(OCCOC)cc23)c1
active: DIV14 8.49 µM | DIV17 15.1 µM | ICS 11.2 µM
inactive: CP305 | CP315 | CP329 | Dd2 | FAB9 | JCK

O=NN(CCCl)C(=O)NCCCl
inactive: CP269 | CP291 | CP297 | CP305 | CP315 | CP325 | CP329 | DIV14 | DIV17 | DIV30 | Dd2 | ECU | FAB9 | HB3 | JCK

NC[C@H](O)c1ccc(O)c(O)c1
inactive: CP269 | CP286 | CP291 | CP297 | CP305 | CP315 | CP325 | CP329 | CP335 | DFO2036 | DIV17 | DIV30 | Dd2 | ECU | FAB9 | GB4 | HB3 | ICS | JCK

N[C@@H]1CONC1=O
inactive: CP269 | CP286 | CP291 | CP305 | CP315 | CP325 | CP329 | CP335 | DFO2036 | DIV14 | DIV17 | DIV30 | Dd2 | ECU | FAB9 | GB4 | HB3 | ICS | JCK

CNC[C@H](O)c1cccc(O)c1
inactive: CP269 | CP286 | CP291 | CP297 | CP305 | CP325 | CP329 | DFO2036 | DIV14 | DIV17 | DIV30 | Dd2 | ECU | FAB9 | GB4 | HB3 | ICS | JCK

Oc1ccc(C2CNCCc3c2cc(O)c(O)c3Cl)cc1 (centres undefined)
inactive: CP269 | CP291 | CP297 | CP305 | CP315 | CP325 | CP329 | CP335 | DFO2036 | DIV14 | DIV17 | DIV30 | Dd2 | ECU | FAB9 | HB3 | JCK

Cc1cc2c(C(C)C)c(O)c(O)c(C=O)c2c(O)c1-c1c(C)cc2c(C(C)C)c(O)c(O)c(C=O)c2c1O
inactive: FAB9
active: Dd2 11.2 µM | ICS 5.01 µM

NC(N)=NC(=O)c1nc(Cl)c(N)nc1N
active: DIV14 9.53 µM | DIV17 6.75 µM | GB4 15.1 µM | HB3 11.2 µM | ICS 2.24 µM
inactive: CP297 | CP315 | CP329

CCCc1nc2c(C)cc(-c3nc4ccccc4n3C)cc2n1Cc1ccc(-c2ccccc2C(=O)O)cc1
inactive: CP305 | CP315 | CP325 | CP329 | FAB9
active: CP286 11.2 µM | CP335 6.01 µM | DIV17 0.675 µM | Dd2 5.01 µM | HB3 10 µM | ICS 0.631 µM

CCOC(=O)C1=C[C@@]2(CC)CCCN3CCc4c(n1c1ccccc41)[C@H]32
active: CP269 10.7 µM | CP291 13.5 µM | CP297 12 µM | CP305 13.5 µM | CP325 9.53 µM | CP335 12 µM | DIV14 13.5 µM | DIV17 7.57 µM | DIV30 12 µM | GB4 7.57 µM

O=C1CCc2cc(OCCCCc3nnnn3C3CCCCC3)ccc2N1
inactive: CP269 | CP286 | CP291 | CP297 | CP305 | CP315 | CP325 | CP329 | CP335 | DIV14 | DIV17 | DIV30 | GB4 | ICS | JCK

Cc1ccccc1C(OCCN(C)C)c1ccccc1 (centres undefined)
inactive: CP269 | CP297 | Dd2 | ECU | FAB9 | HB3
active: DIV14 6.75 µM | DIV17 7.57 µM

CC(C)C[C@H](NC(=O)[C@@H](O)[C@H](N)Cc1ccccc1)C(=O)O
active: CP269 9.53 µM | CP286 5.01 µM | CP291 5.36 µM | CP297 8.49 µM | CP305 6.01 µM | CP315 12 µM | CP325 6.75 µM | CP335 6.01 µM | DFO2036 5.62 µM | DIV14 4.78 µM | DIV17 6.75 µM | DIV30 6.01 µM | Dd2 3.16 µM | ECU 7.94 µM | FAB9 10 µM | GB4 4.78 µM | ICS 4.47 µM

CC(c1cc2ccccc2s1)N(O)C(N)=O (centres undefined)
inactive: CP269 | CP286 | CP291 | CP297 | CP305 | CP325 | CP329 | CP335 | DFO2036 | DIV14 | DIV17 | DIV30 | Dd2 | ECU | FAB9 | GB4 | HB3 | ICS | JCK
